An excerpt weighted towards active compounds, which were near 3.7% of everything screened.
Nrf2 block = Nrf2 pathway inhibition | AID 504444 | 360,000 tested, 2.1% active | Potency, µM (titrated, usually from 46 µM), inactives show top-dose activity change, negative = inhibition, most hits filed as inhibitors | A549 ARE-Fluc reporter, luciferase luminescence, 18-24 h; also: % is scaled to controls: 0 for no effect and ±100 for the full control effect; nearly all actives have a fitted effect of over 60% in size
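Concentration-response testing used A549 ARE_Fluc cells at 5000 cells/well. Following an 18-24 h compound incubation, viability was read by fluorescence (Ex 405/Em 525) and luciferase output by luminescence.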
Nrf2 activator = activates Nrf2 signaling; 410,000 tested, 0.31% active; AREc32 ARE-luciferase reporter (MCF7-derived line), luminescence, 24 h; Potency, µM (top dose mostly 46.1 µM), without a hit: at the highest dose activation, actives largely listed as activators; AID 624171; also: % of control where 0% means no effect; nearly all actives have a fitted effect of over 65% in size
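For detection, Steady-Glo was added and plates sat 30 min at RT; before that, AREc32_Fluc cells grown overnight in OPTI-MEM/5% FBS had been treated with 23 nL compound for 24 hr at 37 deg C.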
ELG1 DNA repair = ELG1-dependent DNA repair inhibition; 330,000 tested, 2.3% active; HEK293T ELG1-luciferase reporter, luminescence, 16 h; DNA damage induced by 5-fluorouridine; Potency, µM (highest dose often 46.1 µM), for inactives: top-dose activity change, negative = inhibition, hits mostly inhibitors; AID 504467; also: % is scaled to controls: 0 for no effect and ±100 for the full control effect; nearly all actives have a fitted effect of over 55% in size
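Quantitative HTS, concentration-response format. 2,000 cells/well co-treated with 5-fluorouridine and compound, 16 hr in 5% CO2 at 37 °C; ONE-Glo luminescence read after 30 min.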
A549 tox = kills or reduces viability of A549 cells in Nrf2 counter-screen; A549 ARE-Fluc cells, CellTiter-Fluor viability, 18-24 h; Potency, µM (highest dose often 46 µM), without a hit: top-dose activity change, negative = cytotoxicity, hits mostly inhibitors; 390,000 tested, 0.16% active; AID 504648; also: % is scaled to controls: 0 for no effect and ±100 for the full control effect
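Cytotoxicity counterscreen: CellTiter-Fluor fluorescence was measured in A549 ARE_Fluc cells after 18-24 h of compound exposure in a concentration series. The subsequent BugLite luminescent read reports ARE-luciferase activity.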
Active calls of the source: *; ? = inconclusive; / = no result shown. Calls follow the shape of the dose curve; as a rule, active = well fitted curve in the direction sought with a large enough effect; inconclusive = small, poorly fitted or top-dose-only effect, or another doubt; inactive = no such curve, though single readings can be large; an effect the other way counts as inactive or inconclusive. Potency is read from the fitted curve at half-maximal effect.

SMILES	Nrf2 block	Nrf2 activator	ELG1 DNA repair	A549 tox
Cc1ccc(NC(=O)CN(C)S(=O)(=O)c2cccc3nsnc23)cc1	/	-0.5%	-27.7%	1.8%
CS(=O)(=O)c1sc2nc(-c3cccs3)cc(-c3ccccc3)c2c1N	-19.8%	2.9%	-20.3%	-4.4%
O=C(CSc1nnc(-c2cc3ccccc3cc2O)n1Cc1ccco1)c1ccc(F)cc1	23.1µM*	8.5%	?	/
Cc1cccc(C(=O)N/N=C/c2ccc(OCC(=O)N3CCCCC3)cc2)c1	0.2%	-0.4%	-18.5%	-2.1%
COc1cccc(OC)c1C(=O)OCCCOC(=O)c1c(OC)cccc1OC	-14.8%	-0.7%	20.6µM*	-6.0%
O=C(Cc1ccc(-n2c(=O)[nH]c3ccsc3c2=O)cc1)N1CCN(c2ccc(Cl)cc2)CC1	23.1µM*	4.9%	?	-0.5%
CSC1=NC=C(C#N)C2=NC(c3c(Cl)cccc3Cl)NN12 (stereo not given)	/	15.5%	/	/
O=C1c2cc(Cl)ccc2OC2(CCNCC2)C12CC(c1ccc(Cl)cc1)=NO2 (stereo not given)	7.6%	5.4%	13.7%	0.4%
COC(=O)Cn1c(=NC(=O)c2cc(-c3cccs3)nc3ccccc23)sc2cc(S(N)(=O)=O)ccc21	-8.6%	3.6%	9.2µM*	-4.2%
O=C(NCC1CCCN1S(=O)(=O)c1cccs1)c1ccc(Cl)cc1 (stereo not given)	23.1µM*	0.1%	-6.9%	-5.0%
Cc1ccc(C(=O)c2cc([N+](=O)[O-])ccc2N2CCCCC2)cc1	?	3.3%	?	16.4µM*
CCc1ccc(/C=C2/Sc3ccccc3N(CC(=O)NCC3CCCO3)C2=O)cc1 (stereo not given)	?	3.6%	13µM*	-20.0%
COc1cc(NC(=O)CN2c3ccccc3CC2C)cc(OC)c1OC (stereo not given)	?	-0.2%	16.4µM*	-0.4%
COc1ccc(-c2noc(CCCC(=O)N3CCN(c4cc(C)ccc4C)CC3)n2)cc1	?	4.4%	?	-6.0%
CC(C)(C)c1ccc(S(=O)(=O)N2CCC(c3nc4ccc(Cl)cc4[nH]3)CC2)cc1	16.4µM*	4.1%	20.6µM*	?
CC1CC(NC(=O)c2cc3c(=O)n4ccccc4nc3n2C)CC(C)(C)C1 (stereo not given)	20.6µM*	-0.2%	?	16.3%
Cc1cccc(CN2C(=O)c3ccccc3Sc3ccc(C(=O)NC4CCCCC4)cc32)c1	/	-0.9%	/	18.7%
Cn1c(=O)c2c(nc(NCCCO)n2Cc2cccc(Br)c2)n(C)c1=O	?	0.0%	-13.6%	/
CCCCC[C@H](C)N1C[C@@H](COCc2ccccc2)Oc2cc(N3CCC[C@H]3C(N)=O)ccc2S1(=O)=O	/	1.2%	/	/
COc1cc(OC)cc(-c2nc(-c3ccccc3OC)no2)c1	3.4%	6.8%	7.7%	1.4%
N#Cc1c(NC(=O)CSc2ncnc3sccc23)oc(-c2ccco2)c1-c1ccco1	-2.2%	10µM*	-16.0%	-7.7%
CC1=C(C(=O)OCc2ccc3c(c2)OCO3)C(c2cccc([N+](=O)[O-])c2)NC(=O)N1 (stereo not given)	?	0.3%	7.3µM*	-0.7%
Cc1c(P(=S)(c2ccccc2)c2ccccc2)c2ccccc2n1C/C=C/c1ccccc1	7.6%	/	/	-0.8%
COc1ccc(-c2ccc3ncnc(NCc4ccc(C)o4)c3c2)cc1OC	-22.6%	/	/	-14.7%
Cc1ccc(C2C3=C(CC(C)(C)CC3=O)N=C3c4ccccc4C(=O)C32)cc1 (stereo not given)	?	-0.1%	?	?
SMILES	Nrf2 block	Nrf2 activator	ELG1 DNA repair	A549 tox
CCOc1ccc(OCC)c(NS(=O)(=O)c2cc(-c3onc(C)c3C)ccc2OC)c1	84.9%	0.8%	/	8.9%
Cc1ccc(-c2noc(CSc3nnc(C)n3-c3ccc(C)cc3)n2)cc1	?	1.9%	/	2.5%
Cc1cc(C)c2cc(C(O)c3nnnn3Cc3ccccc3)c(=O)[nH]c2c1 (stereo not given)	?	-0.4%	14.1%	1.7%
Cc1c(NC(=O)/C(C#N)=C/c2ccccc2)c(=O)n(-c2ccccc2)n1C	-7.9%	-0.9%	11.5%	19.9%
CN1CCN(c2ccccc2NC(=O)c2ccc(-c3cccc([N+](=O)[O-])c3)o2)CC1	-6.1%	5.3%	?	-3.0%
COc1ccc(-c2onc(C)c2C)cc1S(=O)(=O)NC1CCC(C)CC1 (stereo not given)	20.6µM*	0.6%	/	-23.8%
COc1cc(OC)c2c(=O)cc(-c3ccccc3)oc2c1	23.1%	26.5%	?	9.9%
CC(=O)N(c1ccc(Cl)cc1)c1cn(C(C)=O)c2ccccc12	2.1%	-0.3%	-0.9%	-0.1%
Cc1ccc(C)c(/C=C/C(=O)c2ccccc(=O)c2O)c1	23.1µM*	?	?	?
COc1ccc([N+](=O)[O-])cc1NC(=O)C(C)NNC(=O)c1cccc([N+](=O)[O-])c1 (stereo not given)	16.4µM*	5.6%	?	-4.1%
CCOC(=O)c1c(C)[nH]c(C)c1C(=O)COC(=O)/C=C/c1cccc(Cl)c1	-3.5%	16.4%	?	-4.1%
O=C(Nc1nnc(-c2cccnc2)o1)c1cccc(Cl)c1	-26.1%	2.9%	16.4µM*	-5.4%
CCc1nc(Nc2ccc(OC)c(OC)c2)c2nnn(Cc3ccccc3Cl)c2n1	10.3µM*	2.3%	13µM*	?
COc1ccccc1NC(=O)COc1ccccc1	?	11.2µM*	?	5.2%
O=C1N[C@@H](c2ccccc2)COC(=O)[C@H](Cc2ccc(F)cc2)CC/C=C/C[C@@H]1CC(=O)N(CCO)Cc1ccccc1	?	-0.1%	?	?
C[C@H](CO)N1C[C@H](C)[C@H](CN(C)S(=O)(=O)c2ccc(F)cc2)Oc2ncc(Br)cc2C1=O	/	2.6%	/	/
CC1CN(S(=O)(=O)c2ccc(C(=O)Nc3nc(-c4cc5ccccc5o4)cs3)cc2)CC(C)O1 (stereo not given)	3.66µM*	-0.3%	-17.9%	7.31µM*
Cc1ccc(O)c(NC(=O)c2cc(C)no2)c1	?	12.6µM*	0.0%	1.3%
CC1CCCN(S(=O)(=O)c2ccc(C(=O)Nc3ccccc3-c3nc4ccccc4[nH]3)cc2)C1 (stereo not given)	3.8%	0.3%	?	2.4%
O=C(c1cc(-c2ccccn2)nc2c(Cl)cccc12)N1CCN(C(=O)C2CCCO2)CC1 (stereo not given)	/	3.8%	-25.6%	0.2%
C[C@@H](NC(=O)c1nc[nH]c1C(=O)N[C@@H](CCCCNC(=O)OC(C)(C)C)C(=O)OC(C)(C)C)c1ccccc1	16.4µM*	-1.1%	?	?
O=C(NCc1ccccn1)c1ccc(OC2CCN(Cc3ccc(CO)o3)CC2)cc1	6.4%	-0.8%	-5.1%	0.4%
NS(=O)(=O)c1ccc(CCNc2nc3c(-c4cccc(F)c4)nnn3c3ccccc23)cc1	-0.5%	3.8%	2.59µM*	-3.3%
Cc1nc(NC(=O)CN2CCN(c3cccc(Cl)c3)CC2)sc1C(=O)N(C)C	-28.9%	0.1%	-2.5%	2.4%
Cc1cc(C)c2cc(CN(CCO)C(c3nnnn3Cc3ccc(F)cc3)C(C)C)c(=O)[nH]c2c1 (stereo not given)	/	/	5.17µM*	/
CCc1ccccc1NC(=O)CSc1nc2n[nH]c(C)c2c(=N)n1-c1cccc(OC)c1	18.4µM*	7.1%	?	?
